An excerpt weighted towards active compounds, which were near 3.1% of everything screened.
Anthrax LF prot: Bacillus anthracis LF protease inhibitors, primary screen, biochemical, multiplex microsphere, MLPCN library; actives 0.12% (n = 360,000); inhibition, % at 10 µM; multiplex microsphere protease cleavage assay; Lethal factor (Bacillus anthracis), P15917; further: plate controls were buffer without enzyme for full effect and enzyme alone for no effect
Bead autofluor: compound fluorescence in toxin protease inhibitor counterscreen | actives 3.1% (n = 360,000) | fluorescence intensity (no concentration beside the values) | AID 624483 | compound autofluorescence counterscreen, microsphere flow cytometry; active compounds read high; in the data active means fluorescence intensity above about 16000; inconclusive means no clear call, values can overlap the other calls
BoNT-A LC inh2: BoNT/A light chain protease inhibitors, primary screen, biochemical, flow cytometry, MLPCN library; inhibition, % at 10 µM; multiplex microsphere protease substrate cleavage; actives 0.17% (n = 360,000); Botulinum neurotoxin type A light chain protease (Clostridium botulinum A str. ATCC 3502); AID 588499, 2011; further: plate controls were buffer without enzyme for full effect and enzyme alone for no effect
PriA SSB inh: inhibitors of Klebsiella pneumoniae PriA binding to SSB C-terminal tail, primary screen, biochemical, AlphaScreen; PriA–SSB C-terminal tail interaction (Klebsiella pneumoniae); AlphaScreen SSBct-PriA binding, biotinylated peptide; inhibition, % at 33 µM; actives 0.6% (n = 430,000); in the data active means inhibition mostly above about 37%, no sharp cut-off; inactive means mostly below about 20%;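 further: plate controls were negative control peptide for no effect and reference peptide for full effect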
BoNT F protease: BoNT/F light chain protease inhibitors, primary screen, biochemical, flow cytometry, MLPCN library. inhibition, % at 10 µM. actives 0.22% (n = 360,000). AID 588497, 2011. Multiplex microsphere protease cleavage assay. Botulinum neurotoxin type F light chain protease (Clostridium botulinum); in the data active means inhibition above about 35%, passing the limit was not always enough; inconclusive means no clear call, values can overlap the other calls; further: plate controls were buffer without enzyme for full effect and enzyme alone for no effect
Starred values were filed as active, the others as inactive; ? = inconclusive; nt = no result given. Unless noted, no stated cut-off is given here; in the data, active means inhibition above about 30%; inconclusive means no clear call, values can overlap the other calls; inactive means below that.

SMILES	Anthrax LF prot	Bead autofluor	BoNT-A LC inh2	PriA SSB inh	BoNT F protease
Cc1ccc(S(=O)(=O)NCC(=O)OC(C)C(=O)c2ccccc2)cc1 (stereo not drawn)	0	4655	0	3	-1
O=[N+]([O-])c1ccc(O)c(C=Nc2cccc3ncccc23)c1	0	2043	1	68*	-5
Cc1cccc(-c2noc(CCC(=O)NCC3CCCO3)n2)c1 (stereo not drawn)	1	23287*	0	0	-1
Cc1cc(C(=O)N2CCCCCC2)cs1	-4	23371*	-1	3	-2
O=S(=O)(NCCn1ccnc1-c1ncccn1)c1ccc(OC(F)(F)F)cc1	nt	nt	nt	1	nt
O=C(c1ccc(-c2c(Cl)cccc2Cl)o1)N1CCOCC1	nt	nt	nt	-28	nt
COc1ccc(Cl)cc1S(=O)(=O)NCCCc1cnc2cc(C)nn2c1	nt	nt	nt	0	nt
COc1ccc(CN2CCN(c3ncccn3)CC2)c(OC)c1	0	22491*	-1	-13	-3
O=C(Cc1csc(Nc2ccccc2)n1)N1CCN(Cc2ccccc2)CC1	nt	nt	nt	9	nt
COC(=O)c1ccc(C(=O)N2CC(S(=O)(=O)c3ccc(Cl)cc3)C2)cc1	nt	nt	nt	-7	nt
N#Cc1cccnc1OC1CCN(C(=O)Cn2c(=O)oc3ccccc32)CC1	nt	nt	nt	-20	nt
Cn1cnnc1SC1CCCCC1NS(=O)(=O)c1ccccc1 (stereo not drawn)	-3	23278*	-3	-5	-6
Cc1nnc(NC(=O)c2ccc(S(=O)(=O)N3CCCCC3)cc2)s1	-5	4002	-1	-1	-8
COc1cc(C(=O)Nc2cc(-c3ccccc3)[nH]n2)cc(OC)c1OC	-15	20197*	?	1	1
Cc1ccc2nc3c(cc2c1)c(NC(=O)c1ccco1)nn3CC(C)C	18	3936	?	-16	?
CCCN1CCCc2cc(CCNC(=O)C(=O)Nc3ccc(OC)cc3OC)ccc21	nt	nt	nt	36	nt
Cc1cc([N+](=O)[O-])nn1CCCC(=O)NCc1ccc(F)cc1	-1	3668	0	-5	-2
C1CCc2nnc(Cc3nnc4n3CCCCC4)n2CC1	nt	nt	nt	-7	nt
O=C(NCCc1ccoc1)C(=O)Nc1ccc2c(c1)OCO2	nt	nt	nt	-7	nt
c1ccc(CNC2=NCCCC2)cc1	-2	3801	0	-8	-6
COc1ccc(-c2nc3c(n2O)CCC/C3=N\O)cc1	-7	21176*	?	nt	0
Cc1cc(C)c2[nH]c(=O)c(C(c3nnnn3CC3CCCO3)N3CCCC(C)C3)cc2c1 (stereo not drawn)	-9	11124	0	-3	9
CC1CCN(CC(O)CN2c3ccccc3Sc3ccccc32)CC1 (stereo not drawn)	-4	3739	6	-9	7
Cc1cccc(C)c1OCc1nnc(SCC(=O)NCCc2ccccc2)o1	-2	23122*	?	-17	-6
COc1ccc(CCNC(=O)c2cc(-c3cc(C)c(C)cc3O)n[nH]2)cc1OC	-2	22479*	0	-20	0
SMILES	Anthrax LF prot	Bead autofluor	BoNT-A LC inh2	PriA SSB inh	BoNT F protease
Cc1ccc2c(c1Br)C(=NN1C(=O)c3ccccc3C1=O)C(=O)N2	nt	nt	nt	-1	nt
O=C(C1CCCC1)N1CCCC(c2nnc(-c3ccc4c(c3)OCO4)o2)C1 (stereo not drawn)	nt	nt	nt	-15	nt
COc1cccc(C(=O)CN(C(=O)c2ccc(Cl)c(Cl)c2)N2C(=O)c3ccccc3C2=O)c1	1	16849*	?	3	-7
Cc1noc(-c2ccc(N3CC[C@H](NC(=O)c4ccc(Br)o4)C3)nc2)n1	nt	nt	nt	-2	nt
CC(C)c1ccc(CN(C(=O)C2COc3ccccc3O2)C2CCS(=O)(=O)C2)cc1 (stereo not drawn)	-5	16571*	-1	-18	-5
COc1cc(C(=O)N(Cc2cccnc2)Cc2cc3cc4c(cc3[nH]c2=O)OCCO4)cc(OC)c1OC	1	22318*	2	3	2
Cc1ccc(N2CC(C(=O)NCc3ccc4c(c3)OCO4)CC2=O)cc1C (stereo not drawn)	-3	22630*	?	-1	-2
CC(COc1cccc2ccccc12)CN1CCN(C)CC1 (stereo not drawn)	-2	24009*	-2	2	-6
COc1ccc(N2CC(NC(=O)c3ccccc3C(F)(F)F)CC2=O)cc1 (stereo not drawn)	nt	nt	nt	-11	nt
CCOC(=O)c1ccc(NC(=O)Nc2cc(C)on2)cc1	-3	16267*	0	-8	1
COc1ccc(OC)c(NC2c3ncccc3C(=O)N2Cc2ccco2)c1 (stereo not drawn)	-5	16912*	-2	10	-10
Cc1cc(C(=O)CSc2nnc(N)s2)c(C)n1CCc1ccc(Cl)cc1	-3	22078*	?	28	-2
O=C(NCCCCCCNC(=O)C1CCCC1)C1CCCC1	-3	21472*	?	-25	0
Cc1noc(-c2ccc3nccnc3c2)n1	nt	nt	nt	41*	nt
O=C1CC(N(C(=O)c2ccco2)c2ccc(F)cc2)C(=O)N1c1ccc(F)cc1 (stereo not drawn)	1	19184*	?	-6	11
COCCCNC(=O)C1c2ccccc2Oc2ccccc21	9	3595	0	-10	42*
CCc1ccc(N=c2c([N+](=O)[O-])nn(-c3ccc4c(c3)OCCO4)n2O)cc1	2	2495	0	58*	-4
C=CCn1c(SCC(=O)c2ccc(Br)cc2)nnc1C(CC(C)C)NC(=O)c1cccs1 (stereo not drawn)	-1	22563*	?	-24	-3
O=C(CSc1nnnn1-c1ccccc1)N1CCc2ccccc21	-2	9943	0	11	-3
COc1ccc(CN2C(=O)CC(=O)NC2=O)cc1	-3	21705*	?	-19	1
Cn1ccnc1N1CCN(C(=O)C2CCCCC2)CC1	nt	nt	nt	-14	nt
Cc1nc(C(=O)Nc2nc(-c3ccccn3)cs2)c(C(C)C)s1	nt	nt	nt	68*	nt
CC(C)NC(=O)c1ccccc1NC(=O)c1ccccc1N(C)S(C)(=O)=O	-4	9623	-4	1	-36
COc1ccc(C)cc1S(=O)(=O)N1CCCC(c2nn(C)c(=O)n2-c2ccccc2)C1 (stereo not drawn)	nt	nt	nt	0	nt
O=C(CN1CCN(Cc2nc3ccccc3[nH]2)CC1)Nc1nc2ccccc2s1	nt	nt	nt	-3	nt
Nc1nc2ccc(C(=O)NCCO)cc2s1	nt	nt	nt	81*	nt
CCc1ccc(CNC(=O)C2CCC(=O)N2C2CCCCC2)cc1 (stereo not drawn)	2	7736	0	-16	0
Cn1cc(C(=O)N2CCC(Oc3ncccc3Cl)CC2)nn1	nt	nt	nt	3	nt

Screens: PubChem BioAssay, several laboratories
